# MCF10A rerep – induces DNA re-replication in MCF 10a normal breast cells. hit rate 2.9% among 350,000. MCF 10A DNA re-replication, Hoechst nuclear intensity, 48 h. Potency, µM (doses to about 46.1 µM), inactives show at the highest dose activity, positive = re-replication, usual class: activators. AID 624296; note: % of control where 0% means no effect; nearly all actives have a fitted effect of over 50% in size
# KB-3-1 cytotox – KB-3-1 parental cell cytotoxicity; KB-3-1 viability, CellTiter-Glo ATP luminescence, 72 h; Potency, µM (doses to about 46.1 µM), actives largely listed as cytotoxic; hit rate 1.4% among 400,000; note: % is set by controls: 0 for no effect and ±100 for the full control effect; nearly all actives have a fitted effect of over 60% in size
#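 Multi-concentration cytotoxicity screen in KB-3-1 cells grown in DMEM lacking phenol red with 10% FBS. After 72 h at 37 °C with compound, ATP-dependent luminescence was recorded.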
# KB-V1 cytotox – KB-V1 MDR subline cytotoxicity. KB-V1 MDR cells viability, CellTiter-Glo, 72 h. Potency, µM (top dose mostly 46.1 µM), hits mostly cytotoxic. hit rate 3.4% among 400,000. AID 1347076; note: % is set by controls: 0 for no effect and ±100 for the full control effect; nearly all actives have a fitted effect of over 60% in size
#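 Drug-selected KB-V1 cells, grown in DMEM lacking phenol red with 10% FBS, receive compound titrations; after three days at 37 degrees C, surviving cell ATP is quantified by CellTiter-Glo luminescence and responses normalized and curve-fitted.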
# ELG1 repair inh – blocks ELG1-dependent DNA repair in HEK293T cells; HEK293T ELG1-luciferase reporter, luminescence, 16 h; DNA damage induced by 5-fluorouridine; Potency, µM (titrated, usually from 46.1 µM), without a hit: at the top dose activity change, negative = inhibition, most hits filed as inhibitors; hit rate 2.3% among 330,000; AID 504467; note: % is set by controls: 0 for no effect and ±100 for the full control effect; nearly all actives have a fitted effect of over 55% in size
#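 Overnight (16 hr) co-exposure of 2,000 cells/well to 5-fluorouridine and compound at 37 °C preceded detection. Luciferase was quantified via ONE-Glo luminescence; loss of signal denotes inhibition.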
# SW480 rerep – inducers of DNA re-replication in SW480 colon cancer cells; SW480 DNA re-replication, Hoechst DNA content imaging, 48 h; Potency, µM (series often up to 46.1 µM), for inactives: at the top dose re-replication activation, actives largely listed as activators; hit rate 1.8% among 340,000; note: % of control where 0% means no effect; nearly all actives have a fitted effect of over 55% in size
#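 Image-based read-out: total Hoechst fluorescence of nuclei (405 nm excitation, 500-530 nm emission), with hits raising the fraction of high-intensity nuclei. SW480 colon cells incubated 48 hr with compounds at 37 C.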
# The depositor's hits bear a star; i = inactive; ? = inconclusive; . = no result given. Most compounds without a hit are left out; they make up all but 8.1% or so of the library. Calls come from the whole dose curve; as a rule, active = well fitted curve in the direction sought with a large enough effect; inconclusive = small, poorly fitted or top-dose-only effect, or another doubt; inactive = no such curve, though single readings can be large; an effect the other way counts as inactive or inconclusive. Potency is the fitted concentration of half-maximal effect.
SMILES,MCF10A rerep,KB-3-1 cytotox,KB-V1 cytotox,ELG1 repair inh,SW480 rerep
CC(=O)OCC(=O)[C@H]1CC[C@H]2[C@@H]3CCC4=CC(=O)CC[C@]4(C)[C@H]3CC[C@]12C,6.8%,?,14.6µM*,-1.3%,-29.8%
CN(c1ccccc1)S(=O)(=O)c1cccc(C(=O)NC2CCCCC2)c1,?,i,14.6µM*,-26.3%,-2.1%
O=C(c1ccco1)N1CCN(c2nnc(-c3ccccc3)c3ccccc23)CC1,-4.5%,i,16.4µM*,?,-1.8%
COC(=O)[C@]12CCCCC=C1N(Cc1cccc3ccccc13)C(=O)[C@H](CC(=O)NCc1ccc(OC)c(OC)c1)C2,.,5.8µM*,?,.,.
O=C(C1CC(c2ccc(F)cc2)=NO1)N1CCCCC1 (stereo not drawn),5.2%,i,i,?,-24.8%
COc1ccccc1N1CCN(C(=O)C2CCC(Cn3c(=S)[nH]c4ccccc4c3=O)CC2)CC1 (stereo not drawn),?,?,i,?,-1.8%
COc1ccc(/C=C2\Cc3ccccc3C2=O)cc1OC,28.2%,i,i,?,1.6%
Cc1ccc2[nH]c(=O)c(CN(CCN3CCOCC3)C(=O)Nc3ccccc3F)cc2c1,-0.8%,i,?,16.4µM*,?
COc1ccc(C(=O)/C=C/c2ccc(OC)c(CN3CCOCC3)c2)cc1,?,?,14.6µM*,?,?
CCOC(=O)c1cc(-c2cccc(C(F)(F)F)c2)nc2nc(SC)[nH]c(=O)c12,-3.5%,i,i,?,-6.7%
Cc1nn(Cc2ccccc2Cl)c2sc(C(=O)Nc3nccs3)cc12,13.5%,i,i,-28.3%,3.3%
CC1CCc2cc(F)ccc2N1C(=O)c1cccnc1 (stereo not drawn),-5.0%,i,i,4.8%,11.2%
COC(=O)Oc1ccc(/C=C/C(=O)OC(C)C)cc1OC(=O)OC,?,i,i,?,-1.9%
COc1ccc(/C=C2\CCc3ccccc3C2=O)cc1O,?,3.66µM*,5.17µM*,?,0.517µM*
Cc1ccc(-c2cc3cccc[n+]3cc2-c2ccc(C)cc2)cc1,?,4.61µM*,i,?,-10.7%
COc1ccc2[nH]c(=O)c(CN(C(=O)NC3CCCCC3)C3CCCC3)cc2c1,?,i,14.6µM*,4.5%,-5.5%
Cc1ccc(Nc2c(-c3ccccc3)nc3cnccn23)cc1,23.1µM*,i,i,-6.4%,16.9%
COc1ccc(NC(=O)c2ccc(F)c(F)c2)c2ccccc12,-1.7%,i,i,0.7%,20.9%
C#CCOc1ccc(C2C3=C(CC(C)(C)CC3=O)N(CC(=O)O)C3=C2C(=O)CC(C)(C)C3)cc1,?,i,?,2.2%,4.0%
Cc1nn(-c2ccccc2)c(Cl)c1/C=C1\SC(=S)N(CCCCCC(=O)O)C1=O,11.6µM*,i,i,-7.6%,-2.0%
Cc1cccc(-c2noc(CN(C)C(=O)COc3ccccc3)n2)c1,-2.3%,i,i,-5.5%,27.2%
Clc1ccc(Cn2c(-c3cccnc3Cl)nc3ccccc32)cc1,19.0%,i,i,-10.8%,12.0%
CC(C)(C)OC(=O)NCCc1nnc(SCc2ccccc2Cl)o1,12.5%,i,i,?,1.3%
COc1ccc(C(=O)N(Cc2ccccc2)Cc2cc3cc4c(cc3[nH]c2=O)OCCO4)cc1,?,8.91µM*,11.2µM*,17.3%,?
CC(C)N=C(NC#N)SCc1ccc(F)cc1,3.0%,i,?,20.5%,-14.9%
SMILES,MCF10A rerep,KB-3-1 cytotox,KB-V1 cytotox,ELG1 repair inh,SW480 rerep
COc1ccc(NC(=O)CSC2=C(C#N)C(c3ccco3)C(C(=O)Nc3nc4ccccc4s3)=C(C)N2)cc1 (stereo not drawn),?,?,i,.,9.2µM*
CC(=O)N1CCC2(CC1)CC(=O)c1cc(Cl)ccc1O2,1.4%,i,i,.,2.31µM*
COc1cccc(NC(=O)C2CCN(S(=O)(=O)c3c(C)noc3C)CC2)c1,.,i,i,.,.
N#C/C(=C/c1ccco1)C(N)=S,0.0%,i,i,?,5.6%
CCCCC1S/C(=N/N=C/c2ccc(OC)cc2)N(Cc2ccc(OC)cc2)C1=O (stereo not drawn),2.3%,i,8.2µM*,16.9%,?
Cc1ccc(C(C2=C(O)CC(C)(C)CC2=O)C2C(=O)CC(C)(C)CC2=O)s1 (stereo not drawn),23.1µM*,i,i,19.0%,?
Cc1ccc(S(=O)(=O)CCC(=O)OC2CC(C)OC2=O)cc1 (stereo not drawn),0.4%,i,i,0.0%,15.6%
CCC(C(=O)NCc1ccco1)N(C(=O)CNS(=O)(=O)c1ccccc1)C1CCCCC1 (stereo not drawn),4.11µM*,i,?,-8.3%,6.8%
Oc1c(CN2CCN(c3ccccn3)CC2)cc(Cl)c2cccnc12,?,?,5.17µM*,?,7.31µM*
CCCCn1c(N)c(N(CCC(C)C)C(=O)c2oc3ccc(OCC)cc3c2C)c(=O)[nH]c1=O,?,i,i,-5.8%,?
Cc1cccc(NC(=O)c2ccc([N+](=O)[O-])o2)n1,?,i,?,9.1%,3.66µM*
CCOC(=O)CSc1nc2sc3c(c2c(=O)n1Cc1ccccc1)CCC(C(C)(C)C)C3 (stereo not drawn),.,i,i,.,.
CCC(=O)Nc1nnc(/C=C/c2ccc(OC)cc2)s1,12.7%,i,i,?,?
COc1ccc([C@H]2C[C@@H](n3cc(-c4ccc(F)cc4)nn3)[C@H](O)CN2C(=O)C2CCCCC2)cc1,.,i,i,.,.
COCCNc1oc(-c2ccc(OC)cc2)nc1C#N,.,i,i,.,.
Cc1nnc(C)n1/N=C/c1cccs1,-6.6%,i,i,0.0%,-3.0%
O=[N+]([O-])c1ccc2nc(NS(=O)(=O)c3ccc(F)cc3)sc2c1,7.31µM*,?,?,3.4%,?
CC1OC(CCc2cccc(Cl)c2)Cc2[nH][nH]c(=O)c21 (stereo not drawn),.,?,i,.,.
Cc1cc(N2CCN(Cc3cn(C)nc3-c3ccccc3F)CC2)cc(C)n1,16.4µM*,6.51µM*,i,7.5%,7.31µM*
CSc1nc(-c2ccccc2)c(C#N)c(=O)[nH]1,-0.1%,i,i,-16.3%,-0.6%
CCn1c(/C=C/c2cccc([N+](=O)[O-])c2)nc2ccccc2c1=O,15.1%,?,20.6µM*,-0.3%,2.8%
OC(CNCCc1ccc(C(F)(F)F)cc1)COc1cccc2ccccc12 (stereo not drawn),20.6µM*,i,?,0.1%,16.4µM*
O=c1c2c(-c3cccs3)csc2ncn1/N=C/c1ccc(OC(F)F)cc1,-1.0%,i,14.6µM*,-2.3%,-1.3%
